Structures can show the parent of a compound that is named as a salt. ± gives the standard deviation or the standard deviation of the averaged measurements.
What was measured:
Settings in all cases: 25 µM; exposure: 24-48 hpf
[1] = test system: Danio rerio Tg(wt1b:EGFP) embryo, pronephros; assay: glomerular separation, fold change vs DMSO control; higher = glomeruli further apart (abnormal)
Procedure, shortened: (§1)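 In HEPES-buffered E3 with 0.003% PTU and 0.5% DMSO, dechorionated Tg(wt1b:EGFP) zebrafish embryos were exposed to 25 μM compound from 24 to 48 hpf at 28.5°C. Pronephroi were then imaged dorsally at 470 nm in 10 z-slices, in 96-well plates filled with agarose. On maximum projections, a Fiji macro turned 16 manually placed reference points into distances and angles, and values more than 2 SD from the feature mean were excluded. Features are fold changes relative to the mean of DMSO-treated embryos from the same day.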

[2] = test system: Danio rerio Tg(wt1b:EGFP) embryo, pronephros; assay: glomerular width (mean of left and right), fold change vs DMSO control; higher = wider glomerulus
Procedure, shortened: as §1

[3] = test system: Danio rerio Tg(wt1b:EGFP) embryo, pronephros; assay: fraction of imaged embryos annotated as normal kidney; higher = less nephrotoxic; extreme values may be limits of the assay
Procedure, shortened: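 Dechorionated Tg(wt1b:EGFP) zebrafish embryos were exposed in 12-well plates to 25 μM compound in 0.5% DMSO, 5 mM HEPES-buffered E3 with 0.003% PTU, from 24 to 48 hpf at 28.5°C. Tricaine-anaesthetised larvae were oriented dorsally in agarose-filled 96-well plates, and pronephroi were imaged by widefield fluorescence (470 nm, 10 z-slices). Each embryo was manually annotated from maximum projections. The read-out is the fraction of embryos per treatment assigned to the normal-kidney category.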

[4] = test system: Danio rerio Tg(wt1b:EGFP) embryo, pronephros; assay: pronephric angle neck segment to proximal convoluted tubule (mean of left and right), fold change vs DMSO control; higher = larger pronephric angle
Procedure, shortened: as §1

Row | SMILES | glomerular separation [1] | glomerular width [2] | fraction of imaged embryos annotated as normal kidney [3] | pronephric angle neck segment [4]
1 | O=C(O)c1cc(=O)c2c(OCC(O)COc3cccc4oc(C(=O)O)cc(=O)c34)cccc2o1 [Cromolyn disodium salt] | 0.753 ± 0.22 | 1.08 ± 0.011 | 0.909 | 1.0048 ± 0.00061
2 | COCC(=O)Nc1c(I)c(C(=O)NCC(O)CO)c(I)c(C(=O)N(C)CC(O)CO)c1I (centres undefined) [Iopromide] | 0.857 ± 0.4 | 1.02 ± 0.041 | 0.917 | 0.97 ± 0.023
3 | CNc1ncnc2c1ncn2[C@@H]1O[C@H](CO)[C@@H](O)[C@H]1O [N6-methyladenosine] | 0.849 ± 0.21 | 1.05 ± 0.029 | 1 | 1.01 ± 0.065
4 | CN(C)c1nc(N(C)C)nc(N(C)C)n1 [Altretamine] | 0.998 ± 0.46 | 0.923 ± 0.011 | 0.917 | 1.06 ± 0.062
5 | CCCNC(=O)NS(=O)(=O)c1ccc(Cl)cc1 [Chlorpropamide] | 1.09 ± 0.39 | 1.06 ± 0.087 | 0.75 | 1.051 ± 0.0085
6 | Oc1ccc(OCc2ccccc2)cc1 [Monobenzone] | 2.85 ± 1.3 | 0.753 ± 0.068 | 0.25 | 1.21 ± 0.018

Reference: the supplement of paper PMC7366291
